Measured values reported in PubChem BioAssay (Tox21).
A number with no mark means an inactive call. Where a call stands in place of a potency, no number is given. Active and inactive are the calls of the source. Calls come from the whole dose curve; as a rule, active = well fitted curve in the direction sought with a large enough effect in the repeat runs; inconclusive = weak or mixed curves; inactive = flat fitted curve, though single readings scatter.

Assay: qHTS assay to test for compound auto fluorescence at 590 nm (red) in HEK293 cells (AID 720679)
Conditions: red autofluorescence 540/590 nm; series mostly up to 91.3 µM
Outline: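 Each well held 2,000 HEK293 cells in medium containing 10% dialyzed FBS. Following 4-5 hr attachment at 37C, 23 nL test compound or DMSO was added; plates sat overnight, and red fluorescence (540/590nm) was recorded.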

Row | SMILES | outcome | fluorescence, % of fluorescent control
1 | CC(=O)CCc1ccc(O)cc1 | inactive | –
2 | NC(=O)c1ncn([C@@H]2O[C@H](CO)[C@@H](O)[C@H]2O)c1N | inactive | –
3 | c1ccc(SCCSc2ccccc2)cc1 | inactive | –
4 | CC(C)[N+](C)(C)CC(O)COc1cccc2ccccc12 (centres undefined) | inactive | –
5 | C=C(C)[C@H]1CC=C(C)CC1 | inactive | –
6 | CSc1nc(NC2CC2)nc(NC(C)(C)C)n1 | inactive | –
7 | CC(O)CN(CCCN(C)C)CCCN(C)C (centres undefined) | inactive | –
8 | COC[C@H](c1ccc(C(F)(F)F)cc1)N1CCN(C2(C)CCN(C(=O)c3c(C)ncnc3C)CC2)C[C@H]1C | inactive | –
9 | OCCN1C[C@H](O)[C@@H](O)[C@H](O)[C@H]1CO | inactive | –
10 | [O-][N+](=Nc1ccccc1)c1ccccc1 | inactive | –
11 | O=[N+]([O-])c1ccc(Oc2ccc([N+](=O)[O-])cc2)cc1 | inactive | –
12 | OCC(O)[C@@H](O)[C@H](O)[C@H](O)CO[C@H]1O[C@H](CO)[C@@H](O)[C@H](O)[C@H]1O (some centres undefined) | inactive | –
13 | CC(C)c1cccc(O)c1 | inactive | –
14 | CO | inactive | –
15 | COc1cccc(Br)c1 | inactive | –
16 | CCc1cc(S(=O)(=O)O)c2cc(C(C)C)cccc1-2 | inactive | –
17 | O=C(O)C(O)[C@H](O)[C@@H](O)[C@H](O)[C@H](O)CO (some centres undefined) | inactive | –
18 | CCCCCCCCC=O | inactive | –

Row | SMILES | outcome | fluorescence, % of fluorescent control
19 | C=C(C)C(=O)NCCCN(C)C | inactive | –
20 | CC(C)(O)C(=O)c1ccc(OCCO)cc1 | inactive | –
21 | N#CCN(CC#N)CCN(CC#N)CC#N | inactive | –
22 | CC/C=C\CCCCO | inactive | –
23 | COc1cccc(OC)c1 | inactive | –
24 | CCCCCCOC(=O)c1ccccc1O | inactive | –
25 | CC(C)N1C(=O)c2ccccc2C1=O | inactive | –
26 | O=[N+]([O-])c1ccc(CCO)cc1 | inactive | –
27 | COc1cc(O)cc(O)c1 | inactive | –
28 | O=C(O)CCNC(=O)c1ccc(N=Nc2ccc(O)c(C(=O)O)c2)cc1 | inactive | –
29 | CC(C)c1cccc(C(C)C)c1N | inactive | –
30 | CO[Si](OC)(OC)OC | inactive | –
31 | NS(=O)(=O)c1cc2c(cc1Cl)NC(CSCc1ccccc1)=NS2(=O)=O | – | -0.0194% [at 18.6 µM]
32 | CCCCOCC(C)OCC(C)O (centres undefined) | inactive | –
33 | Cc1ccccc1C(=O)O | inactive | –
34 | CCCCCCCCCCCCCCCCCCOCC(O)CO (centres undefined) | inactive | –
35 | C=CCOc1nc(OCC=C)nc(OCC=C)n1 | inactive | –
36 | Cn1ccc2cc3c(cc21)CCN3C(=O)Nc1cccnc1 | inactive | –

Assay: qHTS assay to test for compound auto fluorescence at 535 nm (green) in HEK293 cells (AID 720680)
Conditions: green autofluorescence 485/535 nm; series mostly up to 91.3 µM

Row | SMILES | outcome
37 | CC(=O)CCc1ccc(O)cc1 | inactive
38 | NC(=O)c1ncn([C@@H]2O[C@H](CO)[C@@H](O)[C@H]2O)c1N | inactive
39 | c1ccc(SCCSc2ccccc2)cc1 | inactive
40 | CC(C)[N+](C)(C)CC(O)COc1cccc2ccccc12 (centres undefined) | inactive
41 | C=C(C)[C@H]1CC=C(C)CC1 | inactive
42 | CSc1nc(NC2CC2)nc(NC(C)(C)C)n1 | inactive
43 | CC(O)CN(CCCN(C)C)CCCN(C)C (centres undefined) | inactive
44 | COC[C@H](c1ccc(C(F)(F)F)cc1)N1CCN(C2(C)CCN(C(=O)c3c(C)ncnc3C)CC2)C[C@H]1C | inactive
45 | OCCN1C[C@H](O)[C@@H](O)[C@H](O)[C@H]1CO | inactive
46 | O=[N+]([O-])c1ccc(Oc2ccc([N+](=O)[O-])cc2)cc1 | inactive
47 | CC(C)c1cccc(O)c1 | inactive
48 | CCc1cc(S(=O)(=O)O)c2cc(C(C)C)cccc1-2 | inactive
49 | C=C(C)C(=O)NCCCN(C)C | inactive
50 | CC(C)(O)C(=O)c1ccc(OCCO)cc1 | inactive
51 | CC/C=C\CCCCO | inactive
52 | COc1cccc(OC)c1 | inactive
53 | CCCCCCOC(=O)c1ccccc1O | inactive
54 | CC(C)N1C(=O)c2ccccc2C1=O | inactive
55 | O=[N+]([O-])c1ccc(CCO)cc1 | inactive
56 | O=C(O)CCNC(=O)c1ccc(N=Nc2ccc(O)c(C(=O)O)c2)cc1 | inactive
57 | CC(C)c1cccc(C(C)C)c1N | inactive
58 | CO[Si](OC)(OC)OC | inactive
59 | CCCCOCC(C)OCC(C)O (centres undefined) | inactive
60 | Cc1ccccc1C(=O)O | inactive
61 | CCCCCCCCCCCCCCCCCCOCC(O)CO (centres undefined) | inactive
62 | C=CCOc1nc(OCC=C)nc(OCC=C)n1 | inactive
63 | Cn1ccc2cc3c(cc21)CCN3C(=O)Nc1cccnc1 | inactive

Assay: qHTS assay to test for compound auto fluorescence at 460 nm (blue) in HEK293 cell free culture (AID 720681)
Conditions: cell-free medium, autofluorescence 405/460 nm (blue); series mostly up to 91.3 µM
Outline: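 Test compounds were pinned into cell-free culture medium (DMEM with 10% FBS) and fluorescence was read directly at Ex/Em 405/460 nm. Signals were expressed as fluorescence equivalents of triamterene, with DMSO vehicle as control.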

Row | SMILES | Potency | fluorescence, % of fluorescent control
64 | CC(=O)CCc1ccc(O)cc1 | inactive | –
65 | NC(=O)c1ncn([C@@H]2O[C@H](CO)[C@@H](O)[C@H]2O)c1N | inactive | –
66 | c1ccc(SCCSc2ccccc2)cc1 | inactive | –
67 | CC(C)[N+](C)(C)CC(O)COc1cccc2ccccc12 (centres undefined) | inactive | –
68 | C=C(C)[C@H]1CC=C(C)CC1 | inactive | –
69 | CSc1nc(NC2CC2)nc(NC(C)(C)C)n1 | inactive | –
70 | CC(O)CN(CCCN(C)C)CCCN(C)C (centres undefined) | inactive | –
71 | COC[C@H](c1ccc(C(F)(F)F)cc1)N1CCN(C2(C)CCN(C(=O)c3c(C)ncnc3C)CC2)C[C@H]1C | inactive | –
72 | OCCN1C[C@H](O)[C@@H](O)[C@H](O)[C@H]1CO | inactive | –
73 | [O-][N+](=Nc1ccccc1)c1ccccc1 | inactive | –
74 | O=[N+]([O-])c1ccc(Oc2ccc([N+](=O)[O-])cc2)cc1 | inactive | –
75 | OCC(O)[C@@H](O)[C@H](O)[C@H](O)CO[C@H]1O[C@H](CO)[C@@H](O)[C@H](O)[C@H]1O (some centres undefined) | inactive | –
76 | CC(C)c1cccc(O)c1 | inactive | –
77 | CO | inactive | –
78 | COc1cccc(Br)c1 | inactive | –
79 | CCc1cc(S(=O)(=O)O)c2cc(C(C)C)cccc1-2 | inactive | –
80 | O=C(O)C(O)[C@H](O)[C@@H](O)[C@H](O)[C@H](O)CO (some centres undefined) | inactive | –
81 | CCCCCCCCC=O | inactive | –

Row | SMILES | Potency | fluorescence, % of fluorescent control
82 | C=C(C)C(=O)NCCCN(C)C | inactive | –
83 | CC(C)(O)C(=O)c1ccc(OCCO)cc1 | inactive | –
84 | N#CCN(CC#N)CCN(CC#N)CC#N | inactive | –
85 | CC/C=C\CCCCO | inactive | –
86 | COc1cccc(OC)c1 | inactive | –
87 | CCCCCCOC(=O)c1ccccc1O | inactive | –
88 | CC(C)N1C(=O)c2ccccc2C1=O | inactive | –
89 | O=[N+]([O-])c1ccc(CCO)cc1 | inactive | –
90 | COc1cc(O)cc(O)c1 | inactive | –
91 | O=C(O)CCNC(=O)c1ccc(N=Nc2ccc(O)c(C(=O)O)c2)cc1 | inactive | –
92 | CC(C)c1cccc(C(C)C)c1N | inactive | –
93 | CO[Si](OC)(OC)OC | inactive | –
94 | NS(=O)(=O)c1cc2c(cc1Cl)NC(CSCc1ccccc1)=NS2(=O)=O | – | -0.0458% [at 18.6 µM]
95 | CCCCOCC(C)OCC(C)O (centres undefined) | inactive | –
96 | Cc1ccccc1C(=O)O | inactive | –
97 | CCCCCCCCCCCCCCCCCCOCC(O)CO (centres undefined) | inactive | –
98 | C=CCOc1nc(OCC=C)nc(OCC=C)n1 | inactive | –
99 | Cn1ccc2cc3c(cc21)CCN3C(=O)Nc1cccnc1 | inactive | –
